This passage reports binding signal results from PMC7862700, “An all-to-all approach to the identification of sequence-specific readers for epigenetic DNA modifications on cytosine”.

Test in all cases: DAPPL (digital affinity profiling via proximity ligation, sequencing); 10 mM Tris-HCl pH 7.5, 50 mM NaCl, 1 mM DTT, 4% glycerol, room temperature, 30 min; GST-TFs on glutathione beads, 16-mer random dsDNA library, 0.1% formaldehyde crosslink after washing; high values mean tight binding
Assay [1] addresses T1, FEV (Homo sapiens, UniProt Q99581 1-238).
T1 sequence: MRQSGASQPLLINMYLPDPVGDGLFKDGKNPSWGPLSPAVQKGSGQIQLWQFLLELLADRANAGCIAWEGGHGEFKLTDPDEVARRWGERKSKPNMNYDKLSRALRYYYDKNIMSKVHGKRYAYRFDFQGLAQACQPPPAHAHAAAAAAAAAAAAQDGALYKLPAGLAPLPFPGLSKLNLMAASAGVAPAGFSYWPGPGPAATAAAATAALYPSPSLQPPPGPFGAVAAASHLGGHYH
Particulars: protein: recombinant; tags: N-terminal GST; dsDNA, one strand shown. The method in brief: (§1)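 Pools of DNA-barcoded human transcription factors, expressed in yeast as GST fusions on glutathione beads and combined with a tag-only sample, were incubated with 200 nmole of a 16-mer random double-stranded DNA library. Incubation took 30 min at room temperature in Tris/NaCl/DTT/glycerol buffer and was followed by washing, 0.1% formaldehyde crosslinking, proximity ligation (BsaI/T4 ligase, 1 h, 37 °C), PCR amplification and sequencing on an Illumina NextSeq500. Binding signal is the ratio of a hexamer's read frequency for a factor to its frequency for the tag-only sample.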

Assay [2] concerns the target ETV5 (Homo sapiens, UniProt P41161 1-510). The settings on record: protein: recombinant; tags: N-terminal GST; dsDNA, one strand shown. The procedure, abridged: as §1
The target in assay [3] is HSF1 (Homo sapiens, UniProt Q00613 1-529). The settings on record: protein: recombinant; tags: N-terminal GST; chain copies: 3; dsDNA, one strand shown. The procedure, abridged: as §1
Assay [4] concerns the target T2, SPIC (Homo sapiens, UniProt Q8N5J4 1-248).
T2 sequence: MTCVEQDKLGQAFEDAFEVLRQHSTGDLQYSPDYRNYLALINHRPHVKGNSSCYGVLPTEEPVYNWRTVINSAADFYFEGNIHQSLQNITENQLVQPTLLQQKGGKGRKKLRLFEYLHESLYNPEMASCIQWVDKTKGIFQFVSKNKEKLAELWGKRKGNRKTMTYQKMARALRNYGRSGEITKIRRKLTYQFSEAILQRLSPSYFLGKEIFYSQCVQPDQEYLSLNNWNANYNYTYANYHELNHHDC
The settings on record: protein: recombinant; tags: N-terminal GST; dsDNA, one strand shown. The procedure, abridged: as §1

Assay [5] has as its target ELF4 (Homo sapiens, UniProt Q99607 1-663). The settings on record: protein: recombinant; tags: N-terminal GST; dsDNA, one strand shown. The method in brief:
as §1

The target in assay [6] is T3, ELK4 (Homo sapiens, UniProt P28324-2 1-405).
T3 sequence: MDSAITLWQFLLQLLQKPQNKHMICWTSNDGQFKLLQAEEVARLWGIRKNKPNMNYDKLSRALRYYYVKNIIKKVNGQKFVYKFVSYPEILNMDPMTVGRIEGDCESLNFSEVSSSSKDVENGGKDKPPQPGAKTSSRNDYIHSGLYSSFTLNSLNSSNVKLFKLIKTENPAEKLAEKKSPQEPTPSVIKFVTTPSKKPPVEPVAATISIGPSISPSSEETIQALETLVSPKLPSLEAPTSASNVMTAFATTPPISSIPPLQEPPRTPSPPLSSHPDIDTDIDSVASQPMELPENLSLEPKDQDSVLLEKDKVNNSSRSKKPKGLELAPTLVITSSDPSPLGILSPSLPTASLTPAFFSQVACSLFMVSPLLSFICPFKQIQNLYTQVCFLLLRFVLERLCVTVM
The settings on record: protein: recombinant; tags: N-terminal GST; dsDNA, one strand shown. The method in brief: as §1

The target of assay [7] is T4, ETV2 (Homo sapiens, UniProt O00321 1-342).
T4 sequence: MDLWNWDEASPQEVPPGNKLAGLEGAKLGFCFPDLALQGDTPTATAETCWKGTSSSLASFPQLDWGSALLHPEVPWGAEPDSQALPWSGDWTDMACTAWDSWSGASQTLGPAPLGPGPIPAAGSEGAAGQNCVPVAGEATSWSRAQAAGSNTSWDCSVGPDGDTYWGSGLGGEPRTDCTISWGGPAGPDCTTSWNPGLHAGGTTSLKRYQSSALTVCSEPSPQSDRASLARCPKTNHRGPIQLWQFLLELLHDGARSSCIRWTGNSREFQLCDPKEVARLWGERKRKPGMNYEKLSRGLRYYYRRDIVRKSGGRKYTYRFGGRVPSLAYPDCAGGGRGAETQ
The settings on record: protein: recombinant; tags: N-terminal GST; dsDNA, one strand shown. The procedure, abridged:
as §1

In assay [8] the target is T5, ELF3 (Homo sapiens, UniProt P78545 1-371).
T5 sequence: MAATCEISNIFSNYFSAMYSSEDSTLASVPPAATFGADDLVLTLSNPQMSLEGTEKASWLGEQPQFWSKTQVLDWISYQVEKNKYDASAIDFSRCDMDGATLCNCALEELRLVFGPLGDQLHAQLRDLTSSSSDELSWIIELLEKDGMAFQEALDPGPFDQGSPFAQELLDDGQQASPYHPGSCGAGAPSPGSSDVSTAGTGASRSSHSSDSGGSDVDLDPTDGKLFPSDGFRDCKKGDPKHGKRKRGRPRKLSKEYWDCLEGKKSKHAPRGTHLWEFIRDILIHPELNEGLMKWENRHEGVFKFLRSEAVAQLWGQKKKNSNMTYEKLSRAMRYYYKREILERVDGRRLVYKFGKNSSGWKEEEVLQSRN
Particulars: protein: recombinant; tags: N-terminal GST; dsDNA, one strand shown. The procedure, abridged:
as §1

Assay [9] addresses CRX (Homo sapiens, UniProt O43186 1-299). The settings on record: protein: recombinant; tags: N-terminal GST; dsDNA, one strand shown. The procedure, abridged: as §1
Assay [10] concerns the target ETV1 (Homo sapiens, UniProt P50549 1-477). The settings on record: protein: recombinant; tags: N-terminal GST; dsDNA, one strand shown. The procedure, abridged: as §1
Assay [11] addresses T6, ERF (Homo sapiens, UniProt P50548 1-548).
T6 sequence: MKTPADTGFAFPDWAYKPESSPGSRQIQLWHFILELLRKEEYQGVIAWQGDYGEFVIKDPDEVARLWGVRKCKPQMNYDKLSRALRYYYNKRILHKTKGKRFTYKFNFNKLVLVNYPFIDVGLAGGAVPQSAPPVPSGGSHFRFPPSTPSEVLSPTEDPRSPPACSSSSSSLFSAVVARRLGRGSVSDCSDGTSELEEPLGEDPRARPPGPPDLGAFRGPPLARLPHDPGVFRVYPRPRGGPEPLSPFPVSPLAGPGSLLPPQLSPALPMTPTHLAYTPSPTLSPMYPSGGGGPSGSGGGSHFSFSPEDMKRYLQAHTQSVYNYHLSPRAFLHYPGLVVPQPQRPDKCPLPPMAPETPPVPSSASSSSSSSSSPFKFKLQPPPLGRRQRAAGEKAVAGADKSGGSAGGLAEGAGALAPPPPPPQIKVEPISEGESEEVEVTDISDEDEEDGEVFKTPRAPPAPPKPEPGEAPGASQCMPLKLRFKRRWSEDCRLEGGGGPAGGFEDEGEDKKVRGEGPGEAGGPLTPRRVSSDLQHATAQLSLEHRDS
The settings on record: protein: recombinant; tags: N-terminal GST; dsDNA, one strand shown. The method in brief: as §1

Assay [12] concerns the target T7, ETV3L (Homo sapiens, UniProt Q6ZN32 1-361).
T7 sequence: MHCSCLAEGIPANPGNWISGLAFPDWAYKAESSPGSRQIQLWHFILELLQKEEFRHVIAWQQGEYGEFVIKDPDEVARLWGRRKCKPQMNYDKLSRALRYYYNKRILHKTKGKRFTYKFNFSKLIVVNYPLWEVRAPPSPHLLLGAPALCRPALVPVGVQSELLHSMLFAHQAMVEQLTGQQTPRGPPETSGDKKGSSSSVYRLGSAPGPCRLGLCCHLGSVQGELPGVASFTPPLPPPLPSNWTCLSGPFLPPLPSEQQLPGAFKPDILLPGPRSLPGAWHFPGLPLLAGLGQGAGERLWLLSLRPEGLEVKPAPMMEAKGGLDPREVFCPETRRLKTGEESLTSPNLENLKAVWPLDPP
The settings on record: protein: recombinant; tags: N-terminal GST; dsDNA, one strand shown. The method in brief: as §1

Assay [13] concerns the target T8, ETS2 (Homo sapiens, UniProt P15036 1-469).
T8 sequence: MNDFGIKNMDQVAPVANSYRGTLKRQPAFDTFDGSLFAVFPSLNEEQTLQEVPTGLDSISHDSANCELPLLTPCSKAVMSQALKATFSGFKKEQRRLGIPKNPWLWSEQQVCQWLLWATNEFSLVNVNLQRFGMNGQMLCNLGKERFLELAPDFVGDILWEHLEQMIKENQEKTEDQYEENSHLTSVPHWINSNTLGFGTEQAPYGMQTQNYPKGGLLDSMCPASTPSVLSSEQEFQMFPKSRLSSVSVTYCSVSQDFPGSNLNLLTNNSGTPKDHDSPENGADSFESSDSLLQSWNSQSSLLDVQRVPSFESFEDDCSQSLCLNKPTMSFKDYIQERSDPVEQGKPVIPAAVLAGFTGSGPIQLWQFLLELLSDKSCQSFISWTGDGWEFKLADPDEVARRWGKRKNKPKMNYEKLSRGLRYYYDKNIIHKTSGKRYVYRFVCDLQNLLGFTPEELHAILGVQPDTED
The settings on record: protein: recombinant; tags: N-terminal GST; dsDNA, one strand shown. The method in brief:
as §1

For assay [14], the target named is T9, SPDEF (Homo sapiens, UniProt O95238 1-335).
T9 sequence: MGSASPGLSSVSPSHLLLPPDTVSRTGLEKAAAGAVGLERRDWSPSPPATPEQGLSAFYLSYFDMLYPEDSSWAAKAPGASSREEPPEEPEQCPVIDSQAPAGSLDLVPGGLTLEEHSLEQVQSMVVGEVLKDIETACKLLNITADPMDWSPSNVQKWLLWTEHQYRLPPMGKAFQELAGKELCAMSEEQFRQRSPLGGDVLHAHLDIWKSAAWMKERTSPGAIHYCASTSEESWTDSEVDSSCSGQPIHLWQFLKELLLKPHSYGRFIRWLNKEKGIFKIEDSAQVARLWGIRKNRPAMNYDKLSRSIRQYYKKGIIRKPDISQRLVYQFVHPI
Particulars: protein: recombinant; tags: N-terminal GST; dsDNA, one strand shown. The procedure, abridged:
as §1

Assay [15] deals with T10, ETV7 (Homo sapiens, UniProt Q9Y603 1-341).
T10 sequence: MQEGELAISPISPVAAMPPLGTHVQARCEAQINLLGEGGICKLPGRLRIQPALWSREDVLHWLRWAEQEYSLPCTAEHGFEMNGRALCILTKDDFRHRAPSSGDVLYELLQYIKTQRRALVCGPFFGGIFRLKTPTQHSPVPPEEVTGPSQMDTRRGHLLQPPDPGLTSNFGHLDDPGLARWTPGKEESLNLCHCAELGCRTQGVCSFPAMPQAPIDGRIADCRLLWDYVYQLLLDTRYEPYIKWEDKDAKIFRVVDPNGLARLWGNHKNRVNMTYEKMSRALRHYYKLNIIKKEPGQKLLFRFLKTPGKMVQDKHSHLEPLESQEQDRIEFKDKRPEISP
The settings on record: protein: recombinant; tags: N-terminal GST; dsDNA, one strand shown. The method in brief: as §1

Assay [16] addresses T11, ELF5 (Homo sapiens, UniProt Q9UKW6-2 1-255).
T11 sequence: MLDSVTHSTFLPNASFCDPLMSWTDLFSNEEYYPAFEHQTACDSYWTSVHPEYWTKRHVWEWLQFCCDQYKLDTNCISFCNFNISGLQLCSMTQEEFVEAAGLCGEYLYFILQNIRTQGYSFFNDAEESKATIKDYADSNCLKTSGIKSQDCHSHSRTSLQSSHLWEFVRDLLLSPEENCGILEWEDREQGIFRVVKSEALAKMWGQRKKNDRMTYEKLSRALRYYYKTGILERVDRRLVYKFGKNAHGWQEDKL
Particulars: protein: recombinant; tags: N-terminal GST; dsDNA, one strand shown. The method in brief:
as §1

The target in assay [17] is T12, ETV3 (Homo sapiens, UniProt P41162-2 1-143).
T12 sequence: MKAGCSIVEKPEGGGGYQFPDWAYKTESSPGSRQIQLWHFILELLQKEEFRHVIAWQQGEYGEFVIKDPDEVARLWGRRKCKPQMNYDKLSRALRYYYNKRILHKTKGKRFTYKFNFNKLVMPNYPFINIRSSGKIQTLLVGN
Particulars: protein: recombinant; tags: N-terminal GST; dsDNA, one strand shown. The procedure, abridged:
as §1

For assay [18], the target named is ETV6 (Homo sapiens, UniProt P41212 1-452). The settings on record: protein: recombinant; tags: N-terminal GST; dsDNA, one strand shown. The procedure, abridged:
as §1

Chain of ETV1 (P50549 whole entry): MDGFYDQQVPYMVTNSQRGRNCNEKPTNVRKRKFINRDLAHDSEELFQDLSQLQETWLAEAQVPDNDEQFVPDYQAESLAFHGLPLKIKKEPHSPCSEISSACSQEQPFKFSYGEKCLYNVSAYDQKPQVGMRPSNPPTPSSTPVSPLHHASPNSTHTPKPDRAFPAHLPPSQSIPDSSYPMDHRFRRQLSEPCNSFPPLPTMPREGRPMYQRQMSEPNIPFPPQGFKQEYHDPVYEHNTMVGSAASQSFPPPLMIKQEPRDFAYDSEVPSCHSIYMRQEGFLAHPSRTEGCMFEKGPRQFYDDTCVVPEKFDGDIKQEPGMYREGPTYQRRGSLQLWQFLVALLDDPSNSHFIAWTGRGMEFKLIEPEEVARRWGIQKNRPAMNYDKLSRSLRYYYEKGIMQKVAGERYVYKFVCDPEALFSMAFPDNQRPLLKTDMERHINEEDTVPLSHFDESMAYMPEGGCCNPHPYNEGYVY
Chain of HSF1 (Q00613 whole entry): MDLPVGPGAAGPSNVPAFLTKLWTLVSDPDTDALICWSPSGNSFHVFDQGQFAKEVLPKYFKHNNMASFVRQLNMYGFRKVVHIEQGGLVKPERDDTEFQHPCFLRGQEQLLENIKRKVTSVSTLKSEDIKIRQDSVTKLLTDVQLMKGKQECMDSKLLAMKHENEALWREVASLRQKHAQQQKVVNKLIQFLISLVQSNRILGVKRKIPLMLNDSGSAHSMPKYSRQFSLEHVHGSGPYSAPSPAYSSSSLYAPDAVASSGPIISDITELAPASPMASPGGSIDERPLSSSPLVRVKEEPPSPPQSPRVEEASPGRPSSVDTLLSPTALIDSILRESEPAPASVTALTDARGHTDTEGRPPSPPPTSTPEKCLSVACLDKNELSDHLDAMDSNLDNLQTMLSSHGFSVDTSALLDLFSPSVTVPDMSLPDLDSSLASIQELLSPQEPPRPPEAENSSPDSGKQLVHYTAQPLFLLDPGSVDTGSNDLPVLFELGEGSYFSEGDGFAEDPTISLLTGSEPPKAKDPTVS
Chain of ETV5 (P41161 whole entry): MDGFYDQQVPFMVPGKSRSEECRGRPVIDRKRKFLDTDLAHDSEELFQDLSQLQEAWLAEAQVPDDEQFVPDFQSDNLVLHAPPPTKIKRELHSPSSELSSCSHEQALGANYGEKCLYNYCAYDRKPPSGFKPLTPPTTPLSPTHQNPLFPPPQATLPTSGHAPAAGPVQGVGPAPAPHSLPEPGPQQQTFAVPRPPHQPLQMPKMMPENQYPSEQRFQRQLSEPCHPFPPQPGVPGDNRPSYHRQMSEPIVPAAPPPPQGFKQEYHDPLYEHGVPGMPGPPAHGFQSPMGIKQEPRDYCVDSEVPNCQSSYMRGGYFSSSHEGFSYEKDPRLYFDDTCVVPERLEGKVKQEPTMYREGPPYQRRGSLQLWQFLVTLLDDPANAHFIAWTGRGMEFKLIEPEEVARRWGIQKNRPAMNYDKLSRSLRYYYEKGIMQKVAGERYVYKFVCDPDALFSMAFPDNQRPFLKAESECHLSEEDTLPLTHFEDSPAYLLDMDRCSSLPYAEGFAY
Chain of ETV6 (P41212 whole entry): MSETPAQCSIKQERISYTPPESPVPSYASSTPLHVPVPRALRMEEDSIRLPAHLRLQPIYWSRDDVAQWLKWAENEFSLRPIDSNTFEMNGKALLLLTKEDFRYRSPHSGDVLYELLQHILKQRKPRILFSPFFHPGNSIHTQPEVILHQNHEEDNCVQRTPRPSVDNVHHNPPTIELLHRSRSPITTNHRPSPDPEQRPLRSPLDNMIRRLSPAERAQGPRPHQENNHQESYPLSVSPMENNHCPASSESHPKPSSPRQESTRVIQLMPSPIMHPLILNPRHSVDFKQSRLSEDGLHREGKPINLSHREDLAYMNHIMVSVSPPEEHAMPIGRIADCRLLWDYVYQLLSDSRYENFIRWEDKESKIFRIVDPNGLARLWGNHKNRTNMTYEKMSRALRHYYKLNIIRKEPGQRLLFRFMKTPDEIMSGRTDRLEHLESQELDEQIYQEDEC
Chain of ELF4 (Q99607 whole entry): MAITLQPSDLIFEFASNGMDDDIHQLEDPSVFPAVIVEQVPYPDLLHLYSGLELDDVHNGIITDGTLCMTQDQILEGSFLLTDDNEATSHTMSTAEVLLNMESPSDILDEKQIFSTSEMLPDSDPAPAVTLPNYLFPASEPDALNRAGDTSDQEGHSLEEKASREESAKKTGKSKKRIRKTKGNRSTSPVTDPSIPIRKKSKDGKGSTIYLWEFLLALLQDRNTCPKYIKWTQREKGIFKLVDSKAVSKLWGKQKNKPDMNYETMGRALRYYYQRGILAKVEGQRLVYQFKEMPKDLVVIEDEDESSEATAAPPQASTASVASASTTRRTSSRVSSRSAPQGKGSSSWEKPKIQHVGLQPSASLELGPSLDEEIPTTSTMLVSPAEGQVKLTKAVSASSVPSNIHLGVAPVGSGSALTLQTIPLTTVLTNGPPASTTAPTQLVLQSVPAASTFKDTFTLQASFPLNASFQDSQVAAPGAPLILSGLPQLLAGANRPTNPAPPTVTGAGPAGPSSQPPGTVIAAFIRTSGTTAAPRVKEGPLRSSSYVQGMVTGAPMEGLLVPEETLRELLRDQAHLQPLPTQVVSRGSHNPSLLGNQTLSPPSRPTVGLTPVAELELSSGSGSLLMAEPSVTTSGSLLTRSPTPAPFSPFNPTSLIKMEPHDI
Chain of CRX (O43186 whole entry): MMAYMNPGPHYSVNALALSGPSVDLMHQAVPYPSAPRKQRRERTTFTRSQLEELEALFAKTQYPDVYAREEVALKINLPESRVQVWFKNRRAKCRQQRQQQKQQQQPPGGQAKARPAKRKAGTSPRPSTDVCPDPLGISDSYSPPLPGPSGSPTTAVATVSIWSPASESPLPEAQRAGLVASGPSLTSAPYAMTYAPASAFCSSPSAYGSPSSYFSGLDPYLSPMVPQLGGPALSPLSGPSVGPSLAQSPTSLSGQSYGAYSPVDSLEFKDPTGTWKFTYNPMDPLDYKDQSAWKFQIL

Take TGGTCT: the binding signal was 1.45 fold enrichment (6-mer frequency, TF over GST control) in assay [1]; 1.52 fold enrichment (6-mer frequency, TF over GST control) in assay [2]; 1.12 fold enrichment (6-mer frequency, TF over GST control) in [3]; 1.34 fold enrichment (6-mer frequency, TF over GST control) in assay [4]; 1.57 fold enrichment (6-mer frequency, TF over GST control) in [5]; 1.48 fold enrichment (6-mer frequency, TF over GST control) in assay [6]. Moreover, the binding signal in [7] was 1.33 fold enrichment (6-mer frequency, TF over GST control); in assay [8] it was 1.28 fold enrichment (6-mer frequency, TF over GST control); in [9] it was 1.17 fold enrichment (6-mer frequency, TF over GST control); in assay [10], 1.5 fold enrichment (6-mer frequency, TF over GST control); in assay [11], 1.52 fold enrichment (6-mer frequency, TF over GST control); in assay [12], 1.55 fold enrichment (6-mer frequency, TF over GST control). Besides, the binding signal in assay [13] is 1.39 fold enrichment (6-mer frequency, TF over GST control); in assay [14], 1.35 fold enrichment (6-mer frequency, TF over GST control); in [15], 1.28 fold enrichment (6-mer frequency, TF over GST control); in assay [16], 1.55 fold enrichment (6-mer frequency, TF over GST control); in assay [17], 1.44 fold enrichment (6-mer frequency, TF over GST control); in [18], 1.42 fold enrichment (6-mer frequency, TF over GST control).
